The structures appear in SMILES notation. The panel holds about 83,000 compounds, 20% with a hit somewhere; the sample as a whole holds those more often.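 Assay: single dose, 48 h. Readout: percent growth (0 = no net growth; negative = cell death). Active: <10.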 Active and inactive are the calls of the source.

For this experiment, the system named is SNB-75 CNS. The experiment can be described thus: NCI-60 one-dose screen, 48 h (100 = growth as untreated, 0 = no growth, -100 = all killed). Particulars: 10 µM unless noted. The method, then:
Growth inhibition of the SNB-75 human tumor cell line is measured as a screen for anti-cancer activity. Cells are grown in 96 well plates and exposed to the test compound for 48 hours. Compounds are tested at a single concentration, which is 10^-5 M for most compounds. The reported endpoint is percent growth (GI% or GIPRCNT), where numbers from 0 - 100% represent growth inhibition, and numbers from -100% - 0 represent cell death. For example, a value of 40 represents 60% growth inhibition. A value of 0 means no net growth occurred over the course of the experiment. A value of -40 indicates 40% of cells at the beginning of the experiment died by the end of the experiment. A value of -100 means all cells are dead at the end of the experiment.
NCI-60 Human Tumor Cell Lines Screen was performed using the standard one-dose NCI protocol, which is described in more detail at https://dtp.cancer.gov/discovery_development/nci-60/default.htm.
Compounds with GIPRCNT values below 10 were considered active. Activity score was based on GIPRCNT using the following formula: […]
Score is 0 for GIPRCNT values of 100 or above, 50 for GIPRCNT values of 0, and 100 for GIPRCNT values of -100.
For the molecule `CC(=O)N1N=C(c2ccc(Nc3nc(Nc4ccc(F)cc4)nc(Nc4ccc(Cl)cc4)n3)cc2)CC1c1ccc(Cl)cc1` (stereo not given), the growth was 70.1% (inactive).
The result for `C(=N/Nc1ncnc2nc[nH]c12)/c1ccccn1` reads 75.5% (inactive).
The figure for `CC(=O)OC[C@H]1OC(Sc2sc(C(=O)c3ccc(C)cc3)c(N)c2-c2nc3ccccc3s2)[C@H](OC(C)=O)[C@@H](OC(C)=O)[C@@H]1OC(C)=O` (stereo not given in full) is 25.4% (inactive).
The result for `COc1cc(C(=O)/C=C/c2c(Cl)nc3sccn23)cc(OC)c1OC` reads 70.9% (inactive).
On to `Cc1ccc2c(n1)C(=O)C(Cl)=C(Nc1ccccc1C(C)C)C2=O`, for which the growth was 85.7% (inactive).
The figure for `Cc1nc2cnc(N)c(C#Cc3cncc(C(=O)Nc4ccc(CN5CCN(C)CC5)c(C(F)(F)F)c4)c3)c2nc1C` is -5.44% (active); for `CC(=O)CC(c1ccccc1)c1c(C)[nH]c2ccccc12` (stereo not given) it is 60.3% (inactive); for `N#Cc1c(-c2ccccc2)nc(SCC(=O)Nc2nc(-c3ccc(Cl)cc3)cs2)[nH]c1=O` it is 84.3% (inactive).
The figure for `CCc1nnc(NC(=O)c2nnn(-c3ccccc3)c2-c2ccco2)s1` is 89.6% (inactive); for `O=C(Nc1ccc(F)cc1F)c1cc(F)ccc1O` it is 10.6% (inactive); for `Cc1cccc2c3c(sc12)C(c1ccc(Cl)cc1)C(C#N)=C(/N=C/c1ccc(Cl)cc1)O3` (stereo not given) it is -3.88% (active).
The figure for `CC/C=C\C[C@@H](O)C/C=C1/C(=O)C=C[C@H]1C/C=C\CCCC(=O)OC` is 90.8% (inactive).
As for `CCOC(=O)c1cn2ncnc(Oc3ccc(NC(=O)NCCN(C)C)c(Cl)c3)c2c1C`, the growth was 99.1% (inactive).
The figure for `COC1=C(C)C(=O)c2c(c(CCCl)c3n2CCC3O)C1=O` (stereo not given) is -45.3% (active); for `CCCCCCNC(=O)Oc1ccc(/C(=C(\C)c2ccc(OC)cc2)c2ccc(OCCN3CCCCC3)cc2)cc1` it is 69.4% (inactive); for `Oc1ccc(C#CCOc2ccccc2)cc1CNCCN(Cc1ccccn1)Cc1ccccn1` it is 25.6% (inactive).
In the case of `COc1ccc(N2C(=O)C(Oc3ccccc3)C2c2ccc(C)cc2)cc1` (stereo not given), the growth is 97.7% (inactive).
The result for `COc1cccc(/C=C2\C=C(c3ccccc3)N(Cc3ccccc3)C2=O)c1` reads 51.4% (inactive).
The figure for `COc1ccn2c(C(C)=O)cc(C(=O)c3ccc4c(c3)Sc3ccccc3N4)c2c1` is 21.1% (inactive); for `CNc1nc2c(s1)C(c1cccc(F)c1)CC(=O)N2` (stereo not given) it is 76.8% (inactive); for `CCC(=O)Nc1ccc(-c2nc(-c3cccc(OC)c3)c(-c3ccnc(Br)c3)[nH]2)cc1` it is 15.9% (inactive).
The result for `CC(=O)O.CN1[CH-]N(Cc2ccc(C#N)cc2)c2ccccc21.[Ag+]` reads 94.7% (inactive); that for `Cc1ncc(C(=O)Nc2ccc(CN3CCN(C)CC3)c(C(F)(F)F)c2)cc1C#Cc1ccc(N)nc1`, -57.3% (active); that for `COc1ccc(C(=O)C[C@]2(O)C(=O)Nc3c(Cl)ccc(Cl)c32)cc1`, -39.5% (active).
As for `O=[N+]([O-])c1ccc(Cl)c(-c2cc(CCCCO)on2)c1`, the growth was 81.7% (inactive).
The result for `COc1cccc2nc3n(c12)C(c1c(F)cccc1F)SC3` (stereo not given) reads 96% (inactive); that for `O=C1CCC(C(=O)NCCNCCNC(=O)C2CCC(=O)N2)N1` (stereo not given), 101% (inactive); that for `Cc1nn(-c2ccccc2)c(-n2ccnc2)c1/C=N/Nc1nc(-c2ccc(Cl)c(Cl)c2)cs1`, -2.39% (active).
Take `COc1ccc(-c2cc(-c3ccc(Cl)cc3)c(C#N)c(=O)n2CCCCCC(=O)Nc2ccccc2N)cc1`: the growth was -6.08% (active).
With `CC(=O)N1CCN(c2ccc(OCC3CO[C@](Cn4ccnc4)(c4ccc(Cl)cc4Cl)O3)cc2)CC1` (stereo not given in full), the growth was 79.6% (inactive).
The result for `c1ccc2c(-c3nc(-c4c[nH]c5ccncc45)cs3)c[nH]c2c1` reads 57.6% (inactive).
The figure for `CCCCCCCCCCCCCCCCCCOc1ccc(CC(=O)OCC[N+](C)(C)C)cc1` is 113% (inactive).
The figure for `COc1ccc([C@H]2c3cc(OC)c(OC)cc3C=C(C=O)C2CO)cc1OC` (stereo not given in full) is 15.8% (inactive); for `COc1ccc(CN2c3ccccc3Sc3ccccc32)c(F)c1` it is -5.99% (active); for `COc1ccc(-c2nc(NCCO)[nH]c(=O)c2C#N)cc1` it is 91.8% (inactive).
As to `COC(=O)C(Cc1ccccc1)NC(=O)NC(=O)NC(=O)CI` (stereo not given), the growth is 98.9% (inactive).
As for `C=CCNc1ccc2c3c(cccc13)C(=O)N(N1C(=O)c3cccc4cccc(c34)C1=O)C2=O`, the growth is 90.4% (inactive).
The result for `Cc1ccc2c(-c3cc(-c4ccccc4)nc(N)c3C#N)cc(=O)oc2c1` reads 100% (inactive); that for `COc1cc(C2CC(c3cccc(Br)c3)=NN2C(C)=O)cc(OC)c1OC` (stereo not given), 12% (inactive).
For `CCc1ccc(Oc2c(-c3ccc(OCc4ccc(Cl)cc4)cc3O)nn(C)c2C(F)(F)F)cc1`, the growth is -0.904% (active).

The values are drawn from PubChem BioAssay (NCI).
